# About 79,000 compounds went through this panel and 15% of them were active in at least one assay; those are over-represented in the sample as a whole. Values without a mark were called inactive. Activity calls are given as the source filed them. Rule as the data show it: active = growth inhibition above about 70%; inactive = the rest.
# What was measured:
# [1] = NCI Yeast Anticancer Drug Screen. Data for the rad52 strain (AID 147);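 also: 0% = growth of vehicle-treated control cultures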; settings: S. cerevisiae rad52 mutant growth inhibition, active compounds read high
# How it was run: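 Read-out: growth inhibition versus vehicle-treated controls. Cells were a DNA repair-deficient yeast strain treated with compounds.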
# [2] = NCI Yeast Anticancer Drug Screen. Data for the rad50EPP+ strain (AID 151);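 also: 0% = growth of vehicle-treated control cultures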; settings: S. cerevisiae rad50 mutant strain, active compounds read high
# How it was run: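 Growth inhibition read against vehicle controls in rad50EPP+ yeast, a strain altered in DNA damage repair, after compound exposure.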
# [3] = NCI Yeast Anticancer Drug Screen. Data for the rad50 strain (AID 155);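 also: 0% = growth of vehicle-only cultures of the same strain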; settings: S. cerevisiae rad50 strain growth inhibition, active compounds read high
# How it was run: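 Relative growth inhibition (compound vs vehicle) was measured in yeast with a defined repair-gene alteration.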
# [4] = NCI Yeast Anticancer Drug Screen. Data for the mec2-1 strain (AID 157); settings: S. cerevisiae mec2-1 strain, active compounds read high
# How it was run: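 Yeast mec2-1 mutant treated with compound. Readout: growth inhibition vs vehicle controls.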
# [5] = NCI Yeast Anticancer Drug Screen. Data for the rad14 strain (AID 159);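 also: 0% = growth of vehicle-treated control cultures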; settings: S. cerevisiae rad14 strain growth inhibition, active compounds read high
# How it was run: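 Screen for anticancer potential: a yeast strain altered in DNA damage repair is grown with compound, and reduced growth is quantified against vehicle controls.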
# [6] = NCI Yeast Anticancer Drug Screen. Data for the sgs1 mgt1 strain (AID 161);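 also: 0% = growth of cultures given vehicle only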; settings: S. cerevisiae sgs1 mgt1 strain, active compounds read high
# How it was run: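 Test agents were incubated with a DNA-repair-mutant yeast strain. Growth was then read and compared against vehicle-treated controls.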
# [7] = NCI Yeast Anticancer Drug Screen. Data for the CLN2oe strain (AID 163);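 also: 0% = growth of vehicle-only control cultures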; settings: S. cerevisiae CLN2oe strain, active compounds read high
# How it was run: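 Read-out: yeast growth inhibition, expressed relative to vehicle-only controls. The strain bears an engineered cell-cycle alteration.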
# [8] = NCI Yeast Anticancer Drug Screen. Data for the cln2 rad14 strain (AID 165);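 also: 0% = growth equal to vehicle treated cultures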; settings: S. cerevisiae cln2 rad14 strain, active compounds read high
# How it was run: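 cln2 rad14 yeast strain; compound exposure; growth inhibition read vs vehicle controls.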
# [9] = NCI Yeast Anticancer Drug Screen. Data for the bub3 strain (AID 167); settings: S. cerevisiae bub3 mutant strain, active compounds read high
# How it was run: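 Screening used yeast with an engineered genetic alteration affecting cell cycle control. Compound-exposed cultures were compared with vehicle cultures, and reduced growth was taken as inhibition.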
# [10] = NCI Yeast Anticancer Drug Screen. Data for the wt2 strain (AID 169);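 also: 0% = growth of vehicle-treated yeast cultures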; settings: S. cerevisiae wt2 strain growth inhibition, active compounds read high
# How it was run: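 Read-out: growth inhibition versus vehicle-treated control cultures after compound exposure of the yeast strain.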
# [11] = NCI Yeast Anticancer Drug Screen. Data for the mlh1 strain (AID 171);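 also: 0% = growth of vehicle-treated control cultures of the same strain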; settings: S. cerevisiae mlh1 strain growth inhibition, active compounds read high
# How it was run: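 Read-out: growth inhibition versus vehicle controls. Strain: engineered yeast with a defined DNA repair or cell cycle defect, compound-treated.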
# [12] = NCI Yeast Anticancer Drug Screen. Data for the sgs1 strain (AID 173);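 also: 0% = growth of vehicle-only control cultures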; settings: S. cerevisiae sgs1 mutant, active compounds read high
# How it was run: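 Read-out: yeast growth inhibition relative to vehicle controls, following compound exposure of a strain with a defined DNA repair/cell cycle alteration.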
# [13] = NCI Yeast Anticancer Drug Screen. Data for the mlh1 rad18 strain (AID 175); settings: S. cerevisiae mlh1 rad18 strain growth inhibition, active compounds read high
# How it was run: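 Yeast w/ defined DNA-repair lesions; compound exposure; growth vs vehicle controls → % inhibition.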
# [14] = NCI Yeast Anticancer Drug Screen. Data for the rad18 strain (AID 177); settings: S. cerevisiae rad18 mutant growth inhibition, active compounds read high
# How it was run: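 Readout: growth inhibition vs vehicle controls. Cells: genetically altered yeast strain, DNA repair defect.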
# [15] = NCI Yeast Anticancer Drug Screen. Data for the wt1 strain (AID 149);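 also: 0% = growth of vehicle-treated wt1 cultures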; settings: S. cerevisiae wt1 strain (SPY 50644) growth inhibition, active compounds read high
# How it was run: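 Using yeast strain wt1, compound-induced growth inhibition was determined against vehicle-treated cultures.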
# [16] = NCI Yeast Anticancer Drug Screen. Data for the mgt1 strain (AID 153); settings: S. cerevisiae mgt1 mutant growth inhibition, active compounds read high
# How it was run: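 mgt1 yeast grown with test compound; read-out is growth inhibition versus vehicle-treated cultures.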
# [17] = at 5.0 µM (retest, dose inferred, filed as 0.5)
# [18] = at 50.0 µM (retest, dose inferred, filed as 5.0)
smiles,measurement,setting,value
COC(=O)c1ccc(CCC2=CC(=O)C(Br)=CC2=O)cc1,growth inhibition,[1]; at 1.2 µM,17%
same,growth inhibition,[1]; at 3.7 µM,35%
same,growth inhibition,[1]; at 11.0 µM,47%
same,growth inhibition,[1]; at 33.0 µM,52%
same,growth inhibition,[1]; at 100.0 µM,72% (active)
same,growth inhibition,[2]; at 1.2 µM,2%
same,growth inhibition,[2]; at 3.7 µM,37%
same,growth inhibition,[2]; at 11.0 µM,42%
same,growth inhibition,[2]; at 33.0 µM,62%
same,growth inhibition,[2]; at 100.0 µM,88% (active)
same,growth inhibition,[3]; at 1.2 µM,-3%
same,growth inhibition,[3]; at 3.7 µM,14%
same,growth inhibition,[3]; [17],12%
same,growth inhibition,[3]; at 11.0 µM,15%
same,growth inhibition,[3]; at 33.0 µM,18%
same,growth inhibition,[3]; [18],99% (active)
same,growth inhibition,[3]; at 50.0 µM,61.1%
same,growth inhibition,[3]; at 100.0 µM,34%
same,growth inhibition,[4]; at 1.2 µM,-7%
same,growth inhibition,[4]; at 3.7 µM,-15%
same,growth inhibition,[4]; [17],44%
same,growth inhibition,[4]; at 11.0 µM,-12%
same,growth inhibition,[4]; at 33.0 µM,-12%
same,growth inhibition,[4]; [18],98% (active)
same,growth inhibition,[4]; at 50.0 µM,68.2%
same,growth inhibition,[4]; at 100.0 µM,19%
same,growth inhibition,[5]; at 1.2 µM,-6%
same,growth inhibition,[5]; at 3.7 µM,1%
same,growth inhibition,[5]; at 11.0 µM,5%
same,growth inhibition,[5]; at 33.0 µM,8%
same,growth inhibition,[5]; at 100.0 µM,54%
same,growth inhibition,[6]; [17],10%
same,growth inhibition,[6]; [18],0%
same,growth inhibition,[6]; at 50.0 µM,20.3%
same,growth inhibition,[7]; at 1.2 µM,-11%
same,growth inhibition,[7]; at 3.7 µM,-5%
same,growth inhibition,[7]; at 11.0 µM,10%
same,growth inhibition,[7]; at 33.0 µM,7%
same,growth inhibition,[7]; at 100.0 µM,35%
same,growth inhibition,[8]; [17],4%
same,growth inhibition,[8]; [18],14%
same,growth inhibition,[8]; at 50.0 µM,38.7%
same,growth inhibition,[9]; at 1.2 µM,-20%
same,growth inhibition,[9]; at 3.7 µM,-11%
same,growth inhibition,[9]; [17],8%
same,growth inhibition,[9]; at 11.0 µM,-9%
same,growth inhibition,[9]; at 33.0 µM,-5%
same,growth inhibition,[9]; [18],6%
same,growth inhibition,[9]; at 50.0 µM,23.1%
same,growth inhibition,[9]; at 100.0 µM,29%
same,growth inhibition,[10]; at 1.2 µM,-12%
same,growth inhibition,[10]; at 3.7 µM,7%
same,growth inhibition,[10]; at 11.0 µM,39%
same,growth inhibition,[10]; at 33.0 µM,88% (active)
same,growth inhibition,[10]; at 100.0 µM,98% (active)
same,growth inhibition,[11]; at 1.2 µM,0%
same,growth inhibition,[11]; at 3.7 µM,-4%
same,growth inhibition,[11]; at 11.0 µM,-5%
same,growth inhibition,[11]; at 33.0 µM,5%
same,growth inhibition,[11]; at 100.0 µM,56%
same,growth inhibition,[12]; at 1.2 µM,8%
same,growth inhibition,[12]; at 3.7 µM,26%
same,growth inhibition,[12]; at 11.0 µM,34%
same,growth inhibition,[12]; at 33.0 µM,35%
same,growth inhibition,[12]; at 100.0 µM,70% (active)
same,growth inhibition,[13]; [17],27%
same,growth inhibition,[13]; [18],99% (active)
same,growth inhibition,[13]; at 50.0 µM,91.8% (active)
same,growth inhibition,[14]; at 1.2 µM,-25%
same,growth inhibition,[14]; at 3.7 µM,-8%
same,growth inhibition,[14]; at 11.0 µM,-8%
same,growth inhibition,[14]; at 33.0 µM,-25%
same,growth inhibition,[14]; at 100.0 µM,40%
CC1C(NNc2ccccc2)Oc2cc3c(cc2C1c1ccccc1O)OCO3 (stereo unspecified),growth inhibition,[15]; at 1.2 µM,72% (active)
same,growth inhibition,[15]; at 3.7 µM,98% (active)
same,growth inhibition,[15]; at 11.0 µM,99% (active)
same,growth inhibition,[15]; at 33.0 µM,96% (active)
same,growth inhibition,[15]; at 100.0 µM,95% (active)
same,growth inhibition,[2]; at 1.2 µM,-1%
same,growth inhibition,[2]; at 3.7 µM,7%
same,growth inhibition,[2]; at 11.0 µM,71% (active)
same,growth inhibition,[2]; at 33.0 µM,90% (active)
same,growth inhibition,[2]; at 100.0 µM,91% (active)
same,growth inhibition,[16]; at 1.2 µM,-4%
same,growth inhibition,[16]; at 3.7 µM,63%
same,growth inhibition,[16]; at 11.0 µM,99% (active)
same,growth inhibition,[16]; at 33.0 µM,93% (active)
same,growth inhibition,[16]; at 100.0 µM,94% (active)
same,growth inhibition,[3]; at 1.2 µM,12%
same,growth inhibition,[3]; at 3.7 µM,95% (active)
same,growth inhibition,[3]; [17],17%
same,growth inhibition,[3]; at 11.0 µM,98% (active)
same,growth inhibition,[3]; at 33.0 µM,93% (active)
same,growth inhibition,[3]; [18],98% (active)
same,growth inhibition,[3]; at 50.0 µM,86.9% (active)
same,growth inhibition,[3]; at 100.0 µM,92% (active)
same,growth inhibition,[4]; at 1.2 µM,7%
same,growth inhibition,[4]; at 3.7 µM,80% (active)
same,growth inhibition,[4]; [17],34%
same,growth inhibition,[4]; at 11.0 µM,98% (active)
same,growth inhibition,[4]; at 33.0 µM,94% (active)
same,growth inhibition,[4]; [18],97% (active)
same,growth inhibition,[4]; at 50.0 µM,88.2% (active)
same,growth inhibition,[4]; at 100.0 µM,94% (active)
same,growth inhibition,[5]; at 1.2 µM,-4%
same,growth inhibition,[5]; at 3.7 µM,54%
same,growth inhibition,[5]; at 11.0 µM,99% (active)
same,growth inhibition,[5]; at 33.0 µM,93% (active)
same,growth inhibition,[5]; at 100.0 µM,93% (active)
same,growth inhibition,[6]; [17],-26%
same,growth inhibition,[6]; [18],97% (active)
same,growth inhibition,[6]; at 50.0 µM,89.6% (active)
same,growth inhibition,[7]; at 1.2 µM,-1%
same,growth inhibition,[7]; at 3.7 µM,98% (active)
same,growth inhibition,[7]; at 11.0 µM,96% (active)
same,growth inhibition,[7]; at 33.0 µM,90% (active)
same,growth inhibition,[7]; at 100.0 µM,88% (active)
same,growth inhibition,[8]; [17],47%
same,growth inhibition,[8]; [18],97% (active)
same,growth inhibition,[8]; at 50.0 µM,90.8% (active)
same,growth inhibition,[9]; at 1.2 µM,-11%
same,growth inhibition,[9]; at 3.7 µM,68%
same,growth inhibition,[9]; [17],67%
same,growth inhibition,[9]; at 11.0 µM,98% (active)
same,growth inhibition,[9]; at 33.0 µM,93% (active)
same,growth inhibition,[9]; [18],98% (active)
same,growth inhibition,[9]; at 50.0 µM,91.5% (active)
same,growth inhibition,[9]; at 100.0 µM,94% (active)
same,growth inhibition,[10]; at 1.2 µM,51%
same,growth inhibition,[10]; at 3.7 µM,98% (active)
same,growth inhibition,[10]; at 11.0 µM,99% (active)
same,growth inhibition,[10]; at 33.0 µM,96% (active)
same,growth inhibition,[10]; at 100.0 µM,94% (active)
same,growth inhibition,[11]; at 1.2 µM,-6%
same,growth inhibition,[11]; at 3.7 µM,61%
same,growth inhibition,[11]; at 11.0 µM,98% (active)
same,growth inhibition,[11]; at 33.0 µM,94% (active)
same,growth inhibition,[11]; at 100.0 µM,93% (active)
same,growth inhibition,[12]; at 1.2 µM,94% (active)
same,growth inhibition,[12]; at 3.7 µM,99% (active)
same,growth inhibition,[12]; at 11.0 µM,99% (active)
same,growth inhibition,[12]; at 33.0 µM,95% (active)
same,growth inhibition,[12]; at 100.0 µM,95% (active)
same,growth inhibition,[13]; [17],83% (active)
same,growth inhibition,[13]; [18],98% (active)
same,growth inhibition,[13]; at 50.0 µM,91.9% (active)
same,growth inhibition,[14]; at 1.2 µM,12%
same,growth inhibition,[14]; at 3.7 µM,94% (active)
same,growth inhibition,[14]; at 11.0 µM,98% (active)
same,growth inhibition,[14]; at 33.0 µM,91% (active)
same,growth inhibition,[14]; at 100.0 µM,92% (active)

# — PubChem BioAssay (NCI)
